Source: PubChem BioAssay
RPL19A-GFP yeast: RPL19A-GFP expression modulators in yeast, primary screen, cell-based, S. cerevisiae, multiplex flow cytometry, MLPCN | S. cerevisiae RPL19A-GFP strain, 3 h; hits give low values | percent response vs DMSO, % at 10 µM | 330,000 compounds, 0.3% hits | AID 2025, 2009;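 active = percent response vs DMSO below 50%; inconclusive = fewer than 70 events counted for the yeast strain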;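 note: median channel GFP fluorescence of the barcoded RPL19A-GFP strain; ratio of sample median GFP to plate DMSO average so 100% = DMSO; lower means less RPL19A-GFP as with rapamycin TOR inhibition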
AGP1 TOR yeast: modulators of AGP1-GFP expression in yeast TOR pathway, primary screen, cell-based, multiplex flow cytometry, S. cerevisiae, MLPCN library | GFP response vs DMSO, % at 10 µM | 320,000 compounds, 0.02% hits | 3 h; GFP as percent of DMSO wells;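 active = GFP response relative to DMSO above a set limit, near screen average plus 3 SD, cut at about 150% in these data; inconclusive = fewer than 70 cells counted for the yeast strain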;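 note: median GFP channel fluorescence of the gated AGP1 strain per well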
CIT2 TOR yeast: modulators of CIT2-GFP expression in yeast, primary screen, S. cerevisiae, GFP fusion, multiplex flow cytometry, MLPCN library; 320,000 compounds, 0.065% hits; S. cerevisiae CIT2-GFP strain, 3 h; 100 means same as DMSO wells; GFP response vs DMSO, % at 10 µM;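 active = GFP response relative to DMSO above a set limit, near the screen mean plus 3 SD, cut at about 150% in these data; inconclusive = Fewer than 70 cells measured for a yeast strain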;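 note: ratio of well median GFP fluorescence to mean of DMSO wells on the plate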
LAP4-GFP MLPCN: modulators of LAP4-GFP expression in yeast, primary screen, S. cerevisiae, multiplex flow cytometry, MLPCN library; 3 h; median GFP as percent of DMSO wells; GFP response vs DMSO, % at 10 µM; 320,000 compounds, 0.34% hits;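 active = GFP response vs DMSO above a set limit, about the screen mean plus 3 SD, cut at about 150% in these data; inconclusive = under 70 cell events counted for the yeast strain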
MEP2-GFP yeast: modulators of MEP2-GFP levels in yeast, primary screen, S. cerevisiae, multiplex flow cytometry, MLPCN library. S. cerevisiae MEP2-GFP strain, 3 h; 100% = DMSO control level. GFP response vs DMSO, % at 10 µM. 330,000 compounds, 0.51% hits;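 active = GFP response versus DMSO above a set limit, roughly screen mean plus 3 SD, cut at about 180% in these data; inconclusive = fewer than 70 cells counted for a yeast strain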;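 note: median GFP fluorescence of the barcode-gated MEP2-GFP cells per well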
* = called active by the depositor; ? = inconclusive; . = no result shown; [ ] = remark or other dose. Shown are actives, neighbours in structure and some others; about 0.93% of the full set was active somewhere.

SMILES	RPL19A-GFP yeast	AGP1 TOR yeast	CIT2 TOR yeast	LAP4-GFP MLPCN	MEP2-GFP yeast
Cc1ccc(Sc2ccc(S(=O)(=O)Nc3ccc(CC(=O)O)cc3)cc2)cc1C	102	97	92	107	105
Cc1ccc(C(=O)OC(C)C(=O)N(C)C2CCCCC2)cc1S(=O)(=O)N1CCCCC1 (stereo unspecified)	97	95	89	109	95
O=C(O/N=C(\c1ccccc1)c1ccncc1)c1ccccc1Cl	65	59	44	152*	74
Cc1[nH]c2ccccc2c1C(=O)C(=O)N1CCN(C(=O)c2ccco2)CC1	106	95	105	103	99
C#CCn1cnc2c(cnn2-c2ccc(C)c(C)c2)c1=O	95	92	101	104	99
Cc1cc(C)c2sc(NC(=O)C3=COCCO3)nc2c1	89	92	84	166*	103
O=C(c1ccccc1[N+](=O)[O-])n1cnc2ccccc21	92	82	157*	87	93
CCOC(=O)N1CCN(c2ccnc3cc(Cl)ccc23)CC1	104	104	105	94	100
COCCNC(=O)c1ccc(CS(=O)(=O)c2ccc(OC)cc2)o1	98	106	101	103	96
Nn1c(SCC(=O)Nc2cccc(Br)c2)nnc1C1CC1	99	101	104	100	103
CCN(c1cc(C)cc(C)c1)S(=O)(=O)c1nnc(NC(=O)C(C)(C)C)s1	97	15	?	74	647*[may fluoresce violet]
CCc1nnc(NC(=O)c2ccc(S(=O)(=O)N(C)Cc3ccccc3)cc2)o1	92	101	95	186*	113
CCOC(=O)C1CCN(C(=O)C(CCSC)NC(=O)c2ccccc2OC)CC1 (stereo unspecified)	89	84	84	89	87
O=C(Cc1cccs1)NNC(=S)NCc1ccc(Cl)cc1	92	98	103	96	92
CNc1sc(C(=O)c2ccccc2F)c(N)c1-c1nc2ccccc2s1	86	30	?	191*[may fluoresce violet]	101
CCCCNc1c(-c2ccc(OC)c(SC3CCCCC3)c2)nc2cnccn12	94	92	85	99	94
CC1CCc2c(sc(NC(=O)c3cccs3)c2C(=O)O)C1 (stereo unspecified)	109	80	79	93	124
Cc1cccn2c(=O)c3cc(C(=O)NCCc4ccccc4)c(=N)n(CC4CCCO4)c3nc12 (stereo unspecified)	104	93	90	91	101
N#Cc1cccc(NC(=O)CCc2ccc(S(=O)(=O)N3CCOCC3)cc2)c1	102	98	105	88	102
O=C1CNC(=S)N1Cc1ccc(F)cc1	45*[may fluoresce violet]	?	?	113	359*[may fluoresce violet]
C=CCn1c(=N)c(C(=O)NCCCOC)cc2c(=O)n3cccc(C)c3nc21	34*[may fluoresce violet]	.	?	83	173
O=C(Cc1ccc(Cl)cc1)Nc1ccc(NC(=O)c2ccccc2)cc1	101	105	104	99	96
CCOC(=O)c1ccc(N2C=C(C(=O)OC)C(c3ccc(OC)c(O)c3)C(C(=O)OC)=C2)cc1	49*[may fluoresce violet]	18	?	72	769*[may fluoresce violet]
CN(C)/C=C/C(=O)c1cnc(-c2ccccc2)s1	62	15	.	156*[may fluoresce violet]	106
Cc1cccn2c(=O)c3cc(C(=O)NCc4ccco4)c(=N)n(CCOCCO)c3nc12	35*[may fluoresce violet]	?	?	102	239*[may fluoresce violet]
SMILES	RPL19A-GFP yeast	AGP1 TOR yeast	CIT2 TOR yeast	LAP4-GFP MLPCN	MEP2-GFP yeast
COC(=O)c1ccc(SCc2cnc(Cl)s2)cc1	89	88	91	86	100
CCOC(=O)c1ccc(NC(=O)c2ccc3c(c2)C(=O)N(Cc2cccnc2)C3=O)cc1	84	126	87	168*	92
Cc1c(NS(=O)(=O)CC23CCC(CC2=O)C3(C)C)c(=O)n(-c2ccccc2)n1C (stereo unspecified)	63	?	?	98	205*[may fluoresce violet]
CCOC(=O)c1c(O)c2ccccc2n(-c2ccccc2)c1=O	58	?	?	100	218*[may fluoresce violet]
CN(C)N=C1c2cc(S(=O)(=O)N3CCOCC3)ccc2-c2ccc(S(=O)(=O)N3CCOCC3)cc21	47*[may fluoresce violet]	?	?	87	269*[may fluoresce violet]
Oc1c(Br)cc(Br)cc1C=NCc1ccccc1	101	93	80	151*	97
Cn1c(=O)[nH]c(=O)c2c1nc(NC1CCCC1)n2Cc1ccccc1	104	100	110	84	105
